In the supplement of paper PMC7393113:
Where a name gives a salt, the structure may show the parent alone. ± gives the standard deviation of the averaged measurements.

Test system: iBMDM (immortalised mouse bone-marrow-derived macrophages), LPS-stimulated
Experiment: mitochondrial superoxide (MitoSOX fluorescence) fold increase over unstimulated control; higher = more LPS-induced mitochondrial ROS (less inhibition)
Conditions: inhibitor concentration: 500 nM, LPS: 100 ng/ml
Procedure, shortened: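 After 20 h in phenol-red-free 1% FCS/DMEM in black 96-well plates, immortalised mouse bone-marrow-derived macrophages were exposed to kinase inhibitors (500 nM) for 30 min, 1 μM MitoSox for 10 min and then LPS (100 ng/ml). A ClarioStar plate reader recorded fluorescence at 510/580 nm every 60 min for 4 h. The reported mitochondrial superoxide is the mean fold induction versus untreated macrophages over triplicate wells.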

| Structure (SMILES) | mitochondrial superoxide (time after LPS: 1 h) | mitochondrial superoxide (time after LPS: 2 h) | mitochondrial superoxide (time after LPS: 4 h) |
| --- | --- | --- | --- |
| Cc1ccc(C(=O)Nc2ccc(CN3CCN(C)CC3)c(C(F)(F)F)c2)cc1C#Cc1cnc2[nH]ncc2c1 | 1.42 ± 0.049 | 1.53 ± 0.032 | 1.75 ± 0.062 |
| Cc1cc(Nc2cc(CN3CCOCC3)c3nc(C)c(Cc4ccc(Cl)cc4F)n3n2)n[nH]1 | 1.16 ± 0.062 | 1.23 ± 0.048 | 1.38 ± 0.035 |
| COc1ccc(S(=O)(=O)N(C(C)=O)c2ccccc2/C=C/c2cc[n+]([O-])cc2)cc1 | 1.15 ± 0.035 | 1.17 ± 0.058 | 1.32 ± 0.05 |
| COc1ccc(-c2ccc3ncc4c(c3c2)n(-c2ccc(N3CCNCC3)c(C(F)(F)F)c2)c(=O)n4C)cn1 | 1.1 ± 0.041 | 1.27 ± 0.078 | 1.49 ± 0.077 |
| O=C(NCc1cccc(O)c1)Nc1nc(-c2ccncc2)cs1 | 1.36 ± 0.026 | 1.44 ± 0.015 | 1.64 ± 0.017 |
| CC1=C(C(=O)Nc2cc3cn[nH]c3cc2F)C(c2ccc(C(F)(F)F)cc2)CC(=O)N1 (stereo unspecified) | 1.23 ± 0.085 | 1.26 ± 0.033 | 1.35 ± 0.057 |
| C=CC(=O)N1CCC[C@@H](n2nc(-c3ccc(Oc4ccccc4)cc3)c3c(N)ncnc32)C1 | 1.26 ± 0.099 | 1.32 ± 0.041 | 1.46 ± 0.043 |
| CNC(=O)c1cc(Oc2ccc(NC(=O)Nc3ccc(Cl)c(C(F)(F)F)c3)cc2)ccn1 [Sorafenib Tosylate] | 1.6 ± 0.039 | 1.68 ± 0.099 | 1.73 ± 0.077 |
| Cc1cc([C@@H](C)Nc2ccccc2C(=O)O)c2nc(N3CCOCC3)cc(=O)n2c1 | 1.14 ± 0.043 | 1.22 ± 0.077 | 1.21 ± 0.027 |
| CCn1cc(-c2ccnc3[nH]c(-c4cccc(CN(C)C)c4)cc23)c(-c2ccc(NC(=O)N(C)C)cc2)n1 | 1.27 ± 0.026 | 1.45 ± 0.047 | 1.71 ± 0.16 |
| Cc1cc2c(F)c(Oc3ncnn4cc(OC[C@@H](C)OC(=O)[C@H](C)N)c(C)c34)ccc2[nH]1 | 1.37 ± 0.023 | 1.46 ± 0.058 | 1.53 ± 0.016 |
| CCCNC(=O)Nc1ccc(Oc2ncnc3cc(OC)c(OC)cc23)cc1Cl | 1.15 ± 0.055 | 1.21 ± 0.066 | 1.22 ± 0.024 |
| Cc1cnc(Nc2ccc(N3CCN(C)CC3)cc2)nc1Nc1cccc(S(=O)(=O)NC(C)(C)C)c1 | 1.36 ± 0.025 | 1.51 ± 0.04 | 1.65 ± 0.027 |
| N#Cc1c(O)c2c(-c3ccc(-c4ccccc4O)cc3)csc2[nH]c1=O | 1.3 ± 0.051 | 1.43 ± 0.023 | 1.52 ± 0.034 |
| CCN1CCN(Cc2ccc(-c3cc4c(N[C@H](C)c5ccccc5)ncnc4[nH]3)cc2)CC1 | 1.08 ± 0.019 | 1.11 ± 0.04 | 1.25 ± 0.081 |
| COc1cc(Nc2ncc3c(n2)-c2ccc(Cl)cc2C(c2c(F)cccc2OC)=NC3)ccc1C(=O)O [Alisertib (MLN8237)] | 1.37 ± 0.058 | 1.41 ± 0.035 | 1.46 ± 0.047 |

| Structure (SMILES) | mitochondrial superoxide (time after LPS: 1 h) | mitochondrial superoxide (time after LPS: 2 h) | mitochondrial superoxide (time after LPS: 4 h) |
| --- | --- | --- | --- |
| CO[C@H]1C[C@@H]2CC[C@@H](C)[C@@](O)(O2)C(=O)C(=O)N2CCCC[C@H]2C(=O)O[C@H]([C@H](C)C[C@@H]2CC[C@@H](OCCO)[C@H](OC)C2)CC(=O)[C@H](C)/C=C(\C)[C@@H](O)[C@@H](OC)C(=O)[C@H](C)C[C@H](C)/C=C/C=C/C=C/1C [Everolimus (RAD001)] | 1.37 ± 0.055 | 1.42 ± 0.028 | 1.5 ± 0.06 |
| COc1ccc(F)c(F)c1C(=O)c1cnc(NC2CCN(S(C)(=O)=O)CC2)nc1N | 1.28 ± 0.081 | 1.57 ± 0.13 | 1.8 ± 0.14 |
| FC(F)c1nc2ccccc2n1-c1nc(N2CCOCC2)nc(N2CCOCC2)n1 | 1.53 ± 0.029 | 1.71 ± 0.068 | 1.8 ± 0.038 |
| COc1ccc(C(=O)Nc2sc3c(c2C(N)=O)CCCC3)cc1OC | 1.42 ± 0.034 | 1.49 ± 0.045 | 1.64 ± 0.03 |
| COc1cc2ncnc(Nc3ccc(O)c(Br)c3)c2cc1OC | 1.04 ± 0.047 | 1.04 ± 0.082 | 1.07 ± 0.12 |
| CC(=O)Nc1cccc(-n2c(=O)n(C3CC3)c(=O)c3c(Nc4ccc(I)cc4F)n(C)c(=O)c(C)c32)c1 | 1.34 ± 0.11 | 1.44 ± 0.066 | 1.62 ± 0.083 |
| O=C(Nc1cccc(Nc2ncc(Br)c(NCCc3cnc[nH]3)n2)c1)N1CCCC1 | 1.13 ± 0.088 | 1.11 ± 0.043 | 1.16 ± 0.04 |
| O=C(Cc1ccc(-c2ccc(OCCN3CCOCC3)cc2)cn1)NCc1ccccc1 | 1.31 ± 0.1 | 1.4 ± 0.1 | 1.61 ± 0.11 |
| CC(C)(O)CC(=O)NCCn1ccc2ncnc(Nc3ccc(Oc4cccc(C(F)(F)F)c4)c(Cl)c3)c21 | 1.14 ± 0.019 | 1.37 ± 0.12 | 1.62 ± 0.14 |
| O=C1Nc2ccc(I)cc2C1=Cc1cc(Br)c(O)c(Br)c1 | 1.1 ± 0.039 | 1.07 ± 0.074 | 1.09 ± 0.014 |
| COc1cc2nccc(Oc3ccc(NC(=O)Nc4ccc(F)cc4F)c(F)c3)c2cc1OC | 1.13 ± 0.036 | 1.27 ± 0.071 | 1.28 ± 0.13 |
| CO[C@@H](C(=O)N1Cc2[nH]nc(NC(=O)c3ccc(N4CCN(C)CC4)cc3)c2C1)c1ccccc1 | 1.3 ± 0.035 | 1.38 ± 0.029 | 1.48 ± 0.038 |
| NCC(=O)Nc1ccc(-n2nc(C(F)(F)F)cc2-c2ccc3c(ccc4ccccc43)c2)cc1 | 1.414 ± 0.012 | 1.41 ± 0.031 | 1.49 ± 0.087 |
| COc1ccc2c(Oc3ccc(NC(=O)c4c(C)n(CC(C)(C)O)n(-c5ccccc5)c4=O)nc3)ccnc2c1 | 1.09 ± 0.031 | 1.2 ± 0.034 | 1.391 ± 0.0084 |
| N#Cc1ccc2[nH]c(O)c(-c3ccc(CN4CCOCC4)cn3)c2c1 | 1.08 ± 0.043 | 1.24 ± 0.097 | 1.38 ± 0.045 |
| CN(C)C1CCN(C(=O)c2ccc(NC(=O)Nc3ccc(-c4nc(N5CCOCC5)nc(N5CCOCC5)n4)cc3)cc2)CC1 | 1.1 ± 0.061 | 1.29 ± 0.014 | 1.58 ± 0.095 |
